{
  "source": "ChEMBL document CHEMBL3988442",
  "about": "“University of Dundee, Small-Polar-MMV Screening Library” (2021)",
  "tested_on": "Plasmodium falciparum",
  "assay": "Calibr Malaria Delayed Death Assay SOP",
  "assay_type": "functional, organism-based",
  "parameters": "scale not given: in the data most compounds retested in dose-response had high values",
  "conditions": "concentration 4.99e-06 (unit not given; other assays of the set use mol/L)",
  "note": "Several values for one entry are separate records, joined by “and”; a condition that tells them apart may be missing. Identical values can stand only once. The whole screen tested about 38,000 compounds, of which about 1,200 (3.2%) showed an effect of 50% or more. The median lay at about -58%. This excerpt belongs to a sample that is enriched for strong results.",
  "data": [
    {"smiles": "c1c(CN2CCOCC2)nc2n1CCN(C1CCOCC1)C2", "values": [
      {"measurement": "Percent Effect", "value": -53.44, "unit": "%"}
    ]},
    {"smiles": "CCN(CC)CCn1cnc(-c2ccccc2)c1-c1cnc(C)s1", "values": [
      {"measurement": "Percent Effect", "value": 52.89, "unit": "%"}
    ]},
    {"smiles": "Cc1csc(CN2CC[C@H]3O[C@H](C(=O)Nc4cccnc4)CC[C@H]32)n1.O=C(O)C(F)(F)F.O=C(O)C(F)(F)F", "values": [
      {"measurement": "Percent Effect", "value": -21.13, "unit": "%"}
    ]},
    {"smiles": "CC1CCN(CC(O)Cn2cnc3ccc(Cl)cc3c2=O)CC1", "note": "(stereo not given)", "values": [
      {"measurement": "Percent Effect", "value": 28.19, "unit": "%"}
    ]},
    {"smiles": "CCN(CCO)Cc1ccc(Br)c2cccnc12", "values": [
      {"measurement": "Percent Effect", "value": 54.32, "unit": "%"}
    ]},
    {"smiles": "O=C1CCCCCN1Cc1cccc(OC(F)F)c1", "values": [
      {"measurement": "Percent Effect", "value": -103.2, "unit": "%"}
    ]},
    {"smiles": "Cc1n[nH]cc1CNCC1(c2ccc3c(c2)OCO3)CCOCC1.Cl", "values": [
      {"measurement": "Percent Effect", "value": -41.06, "unit": "%"}
    ]},
    {"smiles": "COc1c[nH]c(C(=O)Nc2nc(C)cs2)cc1=O", "values": [
      {"measurement": "Percent Effect", "value": -242.4, "unit": "%"}
    ]},
    {"smiles": "Cc1cc(NC(=O)NCC2(O)CCCC2)ccn1", "values": [
      {"measurement": "Percent Effect", "value": -130.9, "unit": "%"}
    ]},
    {"smiles": "COc1ccc(CN2CCC(O)(CN3CCCCC3)C2)c(C)c1", "note": "(stereo not given)", "values": [
      {"measurement": "Percent Effect", "value": 66.37, "unit": "%"}
    ]},
    {"smiles": "Cc1ncc(C(=O)N2CCCCC2c2nc3cc(F)ccc3[nH]2)c(O)n1", "note": "(stereo not given)", "values": [
      {"measurement": "Percent Effect", "value": -22.18, "unit": "%"}
    ]},
    {"smiles": "Clc1snnc1CN(Cc1cccs1)C1CC1", "values": [
      {"measurement": "Percent Effect", "value": -103.1, "unit": "%"}
    ]},
    {"smiles": "Cc1cc(C(=O)NCc2ccco2)nn1C", "values": [
      {"measurement": "Percent Effect", "value": -62.29, "unit": "%"}
    ]},
    {"smiles": "O=C(O)C1(O)CCN(c2ccc3cccc(Cl)c3n2)CC1", "values": [
      {"measurement": "Percent Effect", "value": -181.1, "unit": "%"}
    ]},
    {"smiles": "O=C(Cc1ccccc1Cl)NCC1CCN(Cc2ccsc2)CC1", "values": [
      {"measurement": "Percent Effect", "value": 33.59, "unit": "%"}
    ]},
    {"smiles": "CCCN(CCC)C(=O)c1cnn(C)c1C", "values": [
      {"measurement": "Percent Effect", "value": -133.3, "unit": "%"}
    ]},
    {"smiles": "Cc1ccc(S(=O)(=O)NCCc2ccoc2)s1", "values": [
      {"measurement": "Percent Effect", "value": -129, "unit": "%"}
    ]},
    {"smiles": "CC1=Nc2c(c(=O)[nH]n2C2CCCC2)C(c2cccnc2)S1", "note": "(stereo not given)", "values": [
      {"measurement": "Percent Effect", "setting": "4.99 µM", "value": "-22.61% and -27.75%"}
    ]},
    {"smiles": "OCC1(O)CCN(Cc2ccc(C3CCCCO3)o2)CC1", "note": "(stereo not given)", "values": [
      {"measurement": "Percent Effect", "value": -16.13, "unit": "%"}
    ]},
    {"smiles": "CNC(=O)COc1ccc(-c2ccccc2)nc1", "values": [
      {"measurement": "Percent Effect", "value": -42.95, "unit": "%"}
    ]},
    {"smiles": "Cc1ccoc1C(=O)N1CC[C@H]2[C@H](C[C@@H](CN3CCCC3)N2C)C1.O=C(O)C(F)(F)F.O=C(O)C(F)(F)F", "values": [
      {"measurement": "Percent Effect", "value": -53.97, "unit": "%"}
    ]},
    {"smiles": "O=C(NCC(O)c1ccc(Cl)c(F)c1)NC1CC=CC1", "note": "(stereo not given)", "values": [
      {"measurement": "Percent Effect", "value": -17.82, "unit": "%"}
    ]},
    {"smiles": "COc1cc2nc(NCc3scnc3C)nc(N)c2cc1OC", "values": [
      {"measurement": "Percent Effect", "value": 89.32, "unit": "%"}
    ]},
    {"smiles": "Cc1c(C(=O)NCCCC(N)=O)sc2ccc(F)cc12", "values": [
      {"measurement": "Percent Effect", "value": -72.75, "unit": "%"}
    ]},
    {"smiles": "O=C(C1CC(=O)N(c2n[nH]c3cc(Br)ccc23)C1)N1CCOCC1", "note": "(stereo not given)", "values": [
      {"measurement": "Percent Effect", "value": -162.5, "unit": "%"}
    ]},
    {"smiles": "CCN(CC)Cc1ccc(C(=O)NC2CCc3cc(F)ccc32)o1", "note": "(stereo not given)", "values": [
      {"measurement": "Percent Effect", "value": 13.89, "unit": "%"}
    ]},
    {"smiles": "N#Cc1cccc(OCCN2CCCC2C(=O)Nc2nccs2)c1", "note": "(stereo not given)", "values": [
      {"measurement": "Percent Effect", "value": -33.68, "unit": "%"}
    ]},
    {"smiles": "COc1ccc(-n2ccc(C(=O)NCCN3CCCCC3C)n2)cc1", "note": "(stereo not given)", "values": [
      {"measurement": "Percent Effect", "value": -78.7, "unit": "%"}
    ]},
    {"smiles": "CC(=O)c1c(C)nn(CC(=O)Nc2ccc(F)cc2)c1C", "values": [
      {"measurement": "Percent Effect", "value": -45.58, "unit": "%"}
    ]},
    {"smiles": "CCN1CCC2(C=C(C(=O)N(C)C)c3ccccc32)CC1.O=C(O)C(F)(F)F", "values": [
      {"measurement": "Percent Effect", "value": -5.162, "unit": "%"}
    ]},
    {"smiles": "Cc1cc(N2Cc3cnn(CCO)c3C2)nc(-c2ccccc2O)n1", "values": [
      {"measurement": "Percent Effect", "value": -189, "unit": "%"}
    ]},
    {"smiles": "O=C(c1cccc(Cl)c1Cl)N1CCN(CC(O)Cn2cccn2)CC1", "note": "(stereo not given)", "values": [
      {"measurement": "Percent Effect", "value": -16.31, "unit": "%"}
    ]},
    {"smiles": "Cc1ccc(NC(=O)N2CC[C@@H](O)C2)c(-c2nc(C3CC3)no2)c1", "values": [
      {"measurement": "Percent Effect", "value": -83.22, "unit": "%"}
    ]},
    {"smiles": "COc1cccc(CNCCNS(=O)(=O)Cc2ccccc2)c1", "values": [
      {"measurement": "Percent Effect", "value": 54.45, "unit": "%"}
    ]},
    {"smiles": "Cn1cc(CN2CCCC(CCc3ccc(F)cc3)C2)cn1", "note": "(stereo not given)", "values": [
      {"measurement": "Percent Effect", "value": 73.58, "unit": "%"}
    ]}
  ]
}
